Data reported in PubChem BioAssay (NCATS).
Inconclusive results are not listed. The source made the active and inactive calls. Unless noted, calls come from the whole dose curve; as a rule, active = well fitted curve in the direction sought with a large enough effect; inconclusive = small, poorly fitted or top-dose-only effect, or another doubt; inactive = no such curve, though single readings can be large; an effect the other way counts as inactive or inconclusive.

Columns and labels:
[1] = qHTS for inhibitors of adenylyl cyclases using a fission yeast platform: a pilot screen against the NCATS LOPAC library (AID 1347410);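 note: plate controls were DMSO vehicle for no effect and DPI positive control for full effect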
Method in brief: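 GFP from fbp1-GFP reporter, read by Acumen laser cytometry, indicates AC inhibition in fission yeast expressing AC9, GNAS and PDE4D2. Cells grown 18 h in the dark at 30C with compounds, final up to 57 uM.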

[2] = target: Protein phosphatase 1D (Homo sapiens) (UniProt O15297); experiment: RapidFire Mass Spectrometry qHTS Assay for Modulators of WT P53-Induced Phosphatase 1 (WIP1) (AID 1347424);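 note: amount of dephosphorylated VEPPL-S-QETFS peptide product formed by WIP1; series mostly up to about 63 µM; plate controls were DMSO wells for no effect and GSK830371 inhibitor control at 10 µM for full effect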
Method in brief: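 RapidFire mass spectrometry measured dephosphorylated peptide after 5 min room-temperature reaction of 2 uM VEPPL-pS-QETFS with 10 nM WIP1 (50 mM Tris-HCl pH 7.5, 30 mM MgCl2, 0.1 mM EGTA, BSA), following 1 hr compound preincubation; 1 uM isotope-labelled product standard.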

[3] = target: Protein phosphatase 1D (Homo sapiens) (UniProt O15297); experiment: Rhodamine-PBP qHTS Assay for Modulators of WT P53-Induced Phosphatase 1 (WIP1) (AID 1347425); note: % of control where 0% means no effect
Method in brief: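 The read-out is the change in Rhodamine-PBP fluorescence (f1 - f0, ex 525/em 598 nm) as Pi is released, read each minute for 11 min. Final reaction: 5 nM WIP1, 10 uM phosphopeptide VEPPL-pS-QETFS, 10 uM Rh-PBP, 50 mM Tris-HCl pH 7.5, 30 mM MgCl2. Compound was preincubated with enzyme for 1 hour at room temperature.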

[4] = Validation qHTS assay for inhibitors of Activation Induced Cytidine Deaminase (AID): UDG Counterscreen signal (AID 1347427); note: 0% is about no effect
Method in brief: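 Fluorescence at 560 nm excitation, 665 nm emission reports UDG signal after 250 mM NaOH (2x) addition and 30 min. Enzymes (AID 1 uM, UDG 2 U/mL, at 4/3x) preincubated 10 min with compound, then 4 h with 4x 250 nM DJC20/DJC23 substrate at room temperature.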

[5] = target: Single-stranded DNA cytosine deaminase (Homo sapiens) (UniProt Q9GZX7); experiment: Validation qHTS assay for inhibitors of Activation Induced Cytidine Deaminase (AID): AID signal (AID 1347429); note: % is set by controls: 0 for no effect and ±100 for the full control effect
Method in brief: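 Steps: dispense AID with UDG; pin-transfer compound up to 114 uM final; add DJC20/DJC23 substrate and hold 4 hr at room temperature; add NaOH, hold 30 min; read FRET signal (540/590 nm).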

[6] = Primary qHTS for inhibitors of SARS-S pseudo-typed particle cell entry (AID 1479145; calls by dose curve; note: nearly all actives have a fitted effect of over 45% in size)
[7] = Primary qHTS for Huh7 cytotoxicity: counterscreen for inhibitors of MERS-S pseudotyped particle cell entry (AID 1479147; calls by dose curve)
[8] = Primary qHTS for inhibitors of MERS-S pseudo-typed particle cell entry (AID 1479149; calls by dose curve; note: nearly all actives have a fitted effect of over 60% in size)
[9] = Primary qHTS for Vero E6 cytotoxicity: counterscreen for inhibitors of SARS-S pseudo-typed particle cell entry (AID 1479150; calls by dose curve)
[10] = Primary qHTS for inhibitors of La Crosse Virus (LACV) - induced cell death in SH-SY5Y cells (AID 1508616);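 note: top concentration of the series differs between compounds; 0% = infected DMSO wells and 100% = uninfected DMSO wells; higher means more rescue of cells from virus-induced death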
Method in brief: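 SH-SY5Y, 6000 cells/well; cpd via pin tool in DMSO; LACV 0.01 MOI; 6 d 37C 5% CO2; ATPLite, 5 min RT; luminescence normalized to ±virus DMSO controls.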

[11] = target: Calcium and integrin-binding protein 1 (Homo sapiens) (UniProt Q99828); experiment: Validation qHTS for Identification of Calcium Integrin Binding protein 1 (CIB1) Competitor (AID 1508618); note: % is set by controls: 0 for no effect and ±100 for the full control effect
Method in brief: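 CIB1-GST (1 uM final) incubated 15 min at room temperature with compounds (up to 114 uM), then FITC-labelled alphaIIb peptide (100 nM) added. FP read (Ex 480/Em 540) after 15 min, pH 7.4 buffer containing 5 mM CaCl2.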

[12] = target: Calcium and integrin-binding protein 1 (Homo sapiens) (UniProt Q99828); experiment: Primary qHTS for Identification of Calcium Integrin Binding Protein 1 (CIB1) Competitor (AID 1508620);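 note: GST tagged CIB1 binding a fluorescein labelled alphaIIb integrin peptide tracer; top concentration of the series differs between compounds; % is set by controls: 0 for no effect and ±100 for the full control effect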
Method in brief: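 CIB1-GST (1 uM final) and compound incubated 15 min at room temperature before adding FITC-alphaIIb peptide tracer (100 nM final). Competition for binding read by fluorescence polarization (ex 480, em 540) after another 15 min at room temperature.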

[13] = Primary qHTS for small molecule stabilizers of the endoplasmic reticulum resident proteome: Secreted ER Calcium Modulated Protein (SERCaMP) assay (AID 1508630); note: % is set by controls: 0 for no effect and ±100 for the full control effect
Method in brief: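 The SH-SY5Y reporter protocol was run at 3 concentrations up to 38.3 uM (primary) or 11 concentrations (follow-up): 16 h compound, 100 nM thapsigargin for 4 h, then extracellular luciferase luminescence.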

[14] = qHTS to identify inhibitors of the type 1 interferon - major histocompatibility complex class I in skeletal muscle: primary screen against the NCATS Mechanism Interrogation Plate v5.0 (MIPE) Libary (AID 1347411);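 note: plate controls were vehicle for no effect and reference inhibitor for full effect; nearly all actives have a fitted effect of over 65% in size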
Method in brief: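 Seed engineered human myoblasts (HLA-B HiBit) in medium without dexamethasone containing 4 ng/ml IFN-beta; after 1 hr add compound titrations (top 46 uM final). Incubate 24 hrs at 37 C, lyse 10 min with HiBiT reagent, read luminescence.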

[15] = Counterscreen qHTS for small molecule stabilizers of the endoplasmic reticulum resident proteome: GLuc-NoTag assay (AID 1508627);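 note: series mostly up to about 76 µM; 0% = thapsigargin alone and -100% = DMSO vehicle control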
Method in brief: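 Counterscreen line: SH-SY5Y-GLuc-NoTag cells, treated with compound 19 hr before a 4 hr, 100 nM thapsigargin calcium depletion. Secreted Gaussia luciferase in the medium was measured by luminescence after coelenterazine was added (0.07x final), with cells unlysed.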

[16] = Confirmatory qHTS for small molecule stabilizers of the endoplasmic reticulum resident proteome: Secreted ER Calcium Modulated Protein (SERCaMP) assay (AID 1508628); note: series mostly up to about 76 µM; % is set by controls: 0 for no effect and ±100 for the full control effect; nearly all actives have a fitted effect of over 40% in size
Method in brief: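 Reporter secretion upon ER calcium depletion (100 nM thapsigargin, 4 h, 37C) is measured as medium luminescence with coelenterazine, after 16 h compound pretreatment of SH-SY5Y-GLuc-SERCaMP cells; primary at three concentrations up to 38.3 uM, follow-up at 11 (up to 76.6 uM).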

[17] = Cell Viability qHTS for small molecule stabilizers of the endoplasmic reticulum resident proteome (AID 1508629); details: cell viability counter-screen, 100 nM thapsigargin for final 4 h
Source text: Assay Provider: Brandon K. Harvey Ph.D.
National Institute on Drug Abuse, National Institutes of Health, Baltimore, MD
Endoplasmic reticulum (ER) dysregulation is associated with human pathologies including neurodegenerative, cardiovascular, muscular, and diabetic conditions. Maintenance of ER calcium is critical for functions of the ER and its depletion can lead to loss of ER resident proteins, in a process termed exodosis. Therapeutic compounds capable of attenuating the redistribution of ER proteins under pathological conditions may slow or stop disease progression. To identify such compounds, we performed a quantitative high-throughput screen (qHTS) using the SERCaMP assay, which monitors secretion of ER resident proteins triggered by calcium depletion.
SERCaMP was initially developed as a reporter of ER calcium homeostasis using a Gaussia luciferase with a modified signal peptide and carboxy-terminus (GLuc-SERCaMP), modifications that confer secretion of the reporter in response to ER calcium depletion (Henderson et al., 2014). […]
9; Detection; Luminescence; ViewLux imaging system […]
7; Cell viability was measured using the CellTiter-Glo Luminescent Cell Viability Assay (Promega). […]
9; Luminescence was measured using a ViewLux CCD imaging system (Perkin Elmer) equipped with clear filters.

Chain of Calcium and integrin-binding protein 1 (Homo sapiens) (Q99828 whole entry, looked up): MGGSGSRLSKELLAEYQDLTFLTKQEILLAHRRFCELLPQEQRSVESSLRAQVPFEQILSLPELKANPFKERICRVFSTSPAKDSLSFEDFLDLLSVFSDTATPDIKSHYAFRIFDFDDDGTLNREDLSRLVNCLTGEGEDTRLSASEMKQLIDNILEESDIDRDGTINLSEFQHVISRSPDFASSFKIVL
Chain of Single-stranded DNA cytosine deaminase (Homo sapiens) (Q9GZX7 whole entry, looked up): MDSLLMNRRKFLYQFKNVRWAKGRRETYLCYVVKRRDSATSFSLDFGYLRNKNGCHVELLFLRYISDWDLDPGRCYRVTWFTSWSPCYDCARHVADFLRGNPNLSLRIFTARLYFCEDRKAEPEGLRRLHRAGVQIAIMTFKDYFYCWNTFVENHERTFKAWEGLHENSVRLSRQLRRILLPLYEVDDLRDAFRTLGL
Chain of Protein phosphatase 1D (Homo sapiens) (O15297 whole entry, looked up): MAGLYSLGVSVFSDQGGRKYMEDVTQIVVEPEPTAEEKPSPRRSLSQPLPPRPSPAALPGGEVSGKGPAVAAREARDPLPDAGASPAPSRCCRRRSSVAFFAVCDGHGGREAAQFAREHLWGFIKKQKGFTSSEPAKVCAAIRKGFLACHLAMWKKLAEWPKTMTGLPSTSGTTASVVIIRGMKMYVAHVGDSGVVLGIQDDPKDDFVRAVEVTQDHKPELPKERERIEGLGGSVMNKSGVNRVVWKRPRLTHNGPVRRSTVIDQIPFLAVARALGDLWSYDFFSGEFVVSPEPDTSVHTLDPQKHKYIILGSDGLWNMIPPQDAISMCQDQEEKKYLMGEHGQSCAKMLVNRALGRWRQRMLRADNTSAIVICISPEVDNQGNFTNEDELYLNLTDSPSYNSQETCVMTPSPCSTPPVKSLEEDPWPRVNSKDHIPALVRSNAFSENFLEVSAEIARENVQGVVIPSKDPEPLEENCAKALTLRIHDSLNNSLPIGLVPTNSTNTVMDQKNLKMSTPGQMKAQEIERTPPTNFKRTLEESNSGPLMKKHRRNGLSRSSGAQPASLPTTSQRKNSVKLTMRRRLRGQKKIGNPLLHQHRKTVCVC

COc1ccc2c(c1OC)C(=O)O[C@H]2[C@@H]1c2cc3c(cc2CCN1C)OCO3
inactive: outcome [1] | Potency [2] | outcome [3] | outcome [4] | outcome [5] | Potency [6] | Potency [7] | Potency [8] | Potency [9] | outcome [10] | outcome [11] | Potency [12] | Potency [13]

C[C@]12Cc3cn[nH]c3C[C@@H]1CC[C@@H]1[C@@H]2CC[C@@]2(C)[C@H]1CC[C@]2(C)O
inactive: Potency [14] | Potency [2] | outcome [3] | outcome [10] | Potency [12] | Potency [13]

NCCc1ccc(O)cc1
inactive: outcome [1] | Potency [2] | outcome [4] | outcome [5] | outcome [10] | outcome [11] | Potency [12] | Potency [13]

CC(NC(C)(C)C)C(=O)c1cccc(Cl)c1 (stereo not drawn)
inactive: outcome [1] | Potency [14] | Potency [2] | outcome [3] | outcome [4] | outcome [5] | Potency [6] | Potency [7] | Potency [8] | Potency [9] | outcome [10] | outcome [11] | Potency [12] | Potency [13]

C[C@@H](N)[C@@H](O)c1ccccc1
inactive: Potency [2] | outcome [3] | Potency [6] | Potency [7] | Potency [8] | Potency [9] | outcome [10] | Potency [12] | Potency [13]

c1ccc2c(c1)sc1ccccc12
inactive: Potency [2] | outcome [3] | Potency [7] | Potency [8] | Potency [9] | outcome [10] | Potency [12] | Potency [13]

CCC1(c2ccc(N)cc2)CCC(=O)NC1=O (stereo not drawn)
inactive: outcome [1] | Potency [14] | Potency [2] | outcome [4] | outcome [5] | Potency [6] | Potency [7] | Potency [8] | Potency [9] | outcome [10] | outcome [11] | Potency [12] | Potency [13]

CC(C)(C)NCC(O)c1cc(Cl)c(N)c(C(F)(F)F)c1 (stereo not drawn)
inactive: Potency [2] | outcome [3] | Potency [6] | Potency [7] | Potency [8] | Potency [9] | outcome [10] | Potency [12] | Potency [13]

O=c1[nH]oc2c1CCNC2
inactive: Potency [2] | outcome [3] | outcome [4] | outcome [5] | outcome [10] | outcome [11] | Potency [12] | Potency [13]

CC(C)NC(C)C
inactive: Potency [2] | outcome [3] | Potency [7] | Potency [8] | Potency [9] | Potency [12]

Nc1ccc([As](=O)(O)O)cc1
inactive: Potency [2] | outcome [3] | Potency [6] | Potency [7] | Potency [8] | Potency [9] | outcome [10] | Potency [12]

COP(=S)(OC)Oc1ccc(S(=O)(=O)N(C)C)cc1
inactive: Potency [2] | outcome [3] | Potency [6] | Potency [7] | Potency [8] | Potency [9] | outcome [10] | Potency [12] | Potency [13]

CCC(C)C(C)(COC(N)=O)COC(N)=O (stereo not drawn)
inactive: Potency [2] | outcome [3] | Potency [6] | Potency [7] | Potency [8] | Potency [9] | outcome [10] | Potency [12] | Potency [13]

NC(=O)CS(=O)C(c1ccccc1)c1ccccc1 (stereo not drawn)
inactive: Potency [2] | outcome [3] | outcome [10] | Potency [12]

COc1cc(CCN)cc(OC)c1OC
inactive: Potency [2] | outcome [3] | outcome [10] | Potency [12] | Potency [13]

Clc1cccc(SC2CCNCC2)n1
inactive: Potency [2] | outcome [3] | outcome [10] | Potency [12]

C[C@]12CCC(=O)C=C1CC[C@@H]1[C@H]3CC[C@](C)(O)[C@@]3(C)CC[C@@H]12
inactive: Potency [2] | outcome [3] | outcome [10] | Potency [12] | Potency [13]

COc1ccc2c3c1O[C@H]1[C@H](O)CC[C@H]4[C@@H](C2)N(C)CC[C@@]341
inactive: Potency [2] | outcome [3] | outcome [10] | Potency [12]

C[C@]12CCC(=O)C=C1CC[C@@H]1[C@@H]2CC[C@@]2(C)[C@H]1CC[C@]2(C)O
inactive: Potency [2] | outcome [3] | outcome [10] | Potency [12] | Potency [13]

O=c1[nH]c2ccccc2n1C1CCNCC1
inactive: Potency [2] | outcome [3] | outcome [10] | Potency [12] | Potency [13]

NNc1ccccc1
inactive: Potency [2] | outcome [3] | outcome [10] | Potency [12] | outcome [15] | Potency [16] | max response [17] -1.1%

CCN[C@@H](C)Cc1cccc(C(F)(F)F)c1
inactive: Potency [2] | outcome [3] | outcome [10] | Potency [12] | Potency [13]

COC(=O)[C@@H](N)CCCN/C(N)=N/[N+](=O)[O-]
inactive: Potency [2] | outcome [3] | outcome [10] | Potency [12]

COc1cc(OC)c(OC)cc1C=O
inactive: Potency [2] | outcome [3] | outcome [10] | Potency [12]

C[C@H](N)C(=O)c1ccccc1
inactive: Potency [2] | outcome [3] | outcome [10] | Potency [12] | outcome [15]

CC1(C)C(C=C(Cl)Cl)C1C(=O)OC(C#N)c1cccc(Oc2ccccc2)c1 (stereo not drawn)
inactive: Potency [2] | outcome [3] | outcome [10] | Potency [13]

COC(=O)C(Cl)C(=O)OC
inactive: Potency [2] | outcome [3] | outcome [10] | Potency [12] | Potency [13]

CC[N+]1(CC)CCC(OC(=O)C(O)(c2ccccc2)c2ccccc2)C1 (stereo not drawn)
inactive: Potency [2] | outcome [3] | outcome [10] | Potency [12]

C#C[C@]1(O)CC[C@H]2[C@@H]3CCC4=CC(=O)CC[C@]4(C)[C@H]3CC[C@@]21C
inactive: Potency [2] | outcome [3] | outcome [10] | Potency [12] | Potency [13]

ClCCN1CCCC1
inactive: Potency [2] | outcome [3] | outcome [10] | Potency [12] | Potency [13]

Nc1ccccc1C(=O)O
inactive: Potency [2] | outcome [3] | outcome [10] | Potency [12]

c1ccc(N2CCNCC2)cc1
inactive: Potency [2] | outcome [3] | outcome [10] | Potency [12]

CC(C(=O)c1ccccc1)N(C)C (stereo not drawn)
inactive: Potency [2] | outcome [3] | outcome [10] | Potency [12] | Potency [13]
